The target in assay [1] is Cytochrome P450 3A4 (Homo sapiens) (UniProt P08684). Briefly: qHTS Assay for Inhibitors and Substrates of Cytochrome P450 3A4 (AID 884). Further: nearly all actives have a fitted effect of over 50% in size. Further: potency means the concentration at half of the fitted maximal effect. An outline of the steps: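 20 nM human CYP3A4 with 25 uM Luciferin-PPXE (at KM) in 200 mM KPO4, preincubated 10 min with compound; NADPH regeneration started a 60 min RT reaction. Luciferin detected by luminescence, normalized to 57 uM ketoconazole as full inhibition.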
Chain of Cytochrome P450 3A4 (Homo sapiens) (P08684 whole entry, looked up): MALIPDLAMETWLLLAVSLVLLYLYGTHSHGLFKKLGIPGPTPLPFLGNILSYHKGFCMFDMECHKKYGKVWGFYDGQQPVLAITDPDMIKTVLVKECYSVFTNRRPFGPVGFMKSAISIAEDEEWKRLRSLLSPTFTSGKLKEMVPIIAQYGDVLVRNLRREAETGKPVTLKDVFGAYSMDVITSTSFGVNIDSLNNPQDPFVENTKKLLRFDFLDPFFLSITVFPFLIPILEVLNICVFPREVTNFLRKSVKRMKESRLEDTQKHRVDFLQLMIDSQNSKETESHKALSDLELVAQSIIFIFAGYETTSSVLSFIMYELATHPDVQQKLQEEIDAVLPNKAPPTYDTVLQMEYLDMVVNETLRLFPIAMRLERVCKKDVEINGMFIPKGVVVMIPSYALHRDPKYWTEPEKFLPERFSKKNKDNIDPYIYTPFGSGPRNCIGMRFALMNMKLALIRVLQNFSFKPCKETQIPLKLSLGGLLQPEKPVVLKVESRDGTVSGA
(In general: In qHTS, concentration-response curves come from the screen itself.)

For assay [2], the target named is Peroxisome proliferator-activated receptor gamma (Homo sapiens) (UniProt P37231). Nature of the assay: qHTS assay for small molecule agonists of peroxisome proliferator-activated receptor gamma signaling (AID 588536; active means well fitted curve in the direction sought with a large enough effect in the signal ratio, with a control signal flat, not every such curve was filed as active; the % refers to the signal ratio;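 further: 0% = DMSO basal wells and 100% = rosiglitazone at 2 µM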). An outline of the steps: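 HEK293 UAS-bla reporter line, 1% charcoal/dextran FBS; titration, 16 h, 37 C; CCF4 loading 2 h RT; fluorescence 460/530 nm. Normalized to rosiglitazone 2 uM = 100%, DMSO = 0%.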
Chain of Peroxisome proliferator-activated receptor gamma (Homo sapiens) (P37231 whole entry, looked up): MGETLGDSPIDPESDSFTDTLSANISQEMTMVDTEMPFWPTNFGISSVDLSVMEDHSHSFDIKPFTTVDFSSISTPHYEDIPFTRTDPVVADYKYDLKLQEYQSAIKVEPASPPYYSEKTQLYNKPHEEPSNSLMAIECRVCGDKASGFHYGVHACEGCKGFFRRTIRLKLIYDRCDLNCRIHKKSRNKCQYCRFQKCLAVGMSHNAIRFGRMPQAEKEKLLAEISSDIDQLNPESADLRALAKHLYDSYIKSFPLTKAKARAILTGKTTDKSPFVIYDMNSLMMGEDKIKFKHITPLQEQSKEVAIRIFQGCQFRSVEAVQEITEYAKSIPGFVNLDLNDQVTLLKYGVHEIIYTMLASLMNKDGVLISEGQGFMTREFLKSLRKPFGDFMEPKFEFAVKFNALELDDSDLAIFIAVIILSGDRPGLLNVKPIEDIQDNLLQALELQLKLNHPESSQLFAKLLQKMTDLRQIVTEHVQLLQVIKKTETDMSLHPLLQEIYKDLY

The nature of assay [3]: qHTS assay for small molecule antagonists of retinoid X receptor alpha signaling (AID 588546; active means well fitted inhibition curve with a large enough effect in the signal ratio, with a control signal flat, not every such curve was filed as active; the % refers to the signal ratio;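 further: cells stimulated with 9-cis-retinoic acid as agonist; on the % scale 0 is the no-effect control and ±100 the full control effect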). As to conditions: HEK293T RXRa-UAS-bla, beta-lactamase ratio, antagonist mode; measured here: W530 green channel, cytotoxicity proxy. An outline of the steps:
(§1)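 Beta-lactamase reporter inhibition, read as CCF4 fluorescence ratio (ex 405, em 460/530 nm) after 2 h at RT. HEK293T UAS-bla cells, 2500/well, were stimulated with 9-cis-RA at 500 or 100 nM final alongside test compound for 18 h at 37 C.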

Assay [4] deals with Retinoic acid receptor RXR-alpha (Homo sapiens) (UniProt P19793). Described as above. The settings on record: HEK293T RXRa-UAS-bla, beta-lactamase ratio, antagonist mode. The essentials:
as §1

The nature of assay [5]: qHTS assay for environmental chemicals that activate the Aryl hydrocarbon Receptor (AhR) signaling pathway (AID 651777). Further: % of control where 0% means no effect; nearly all actives have a fitted effect of over 15% in size. The settings on record: 1A2-DRE human hepatoma cells, luciferase, 24 h; activation: stronger effect = higher value. An outline of the steps: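 1A2-DRE human hepatoma reporter line; 1,200 cells/well; cmpd or DMSO 24 h, 37 C/5% CO2; One-Glo 30 min RT; luciferase lum.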

Assay [6] can be described thus: qHTS assay for small molecule agonists of the antioxidant response element (ARE) signaling pathway measured by Nrf2-dependant transcriptional activity (AID 720636; active means well fitted curve in the direction sought with a large enough effect in the repeat runs; an effect the other way counts as inactive or inconclusive;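 further: HepG2 cells with an ARE-driven luciferase reporter; % of control where 0% means no effect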). The essentials:
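Cells: ARE-luc HepG2 with Nrf2-responsive luciferase. Medium contained 1% dialyzed FBS. Compound exposure lasted 16 hr at 37 C and 5% CO2, followed by ONE-Glo luciferase detection.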

Assay [7] is described as follows: qHTS assay for small molecule agonists of the antioxidant response element (ARE) signaling pathway measured by Nrf2-dependant transcriptional activity - cell viability counter screen (AID 720653; active means well fitted curve in the direction sought with a large enough effect in the repeat runs; an effect the other way counts as inactive or inconclusive; further: on the % scale 0 is the no-effect control and ±100 the full control effect). As to conditions: ARE-bla HepG2 viability, CellTiter-Glo ATP luminescence, 16 h; max response: stronger effect = lower value. The essentials: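 ARE-bla HepG2 cells treated with compounds for 16 h at 37C; this counter screen measures viability as intracellular ATP by CellTiter-Glo luminescence after 30 min at room temperature.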

Assay [8] is described as follows: qHTS assay for cell viability of the p53RE-bla HCT-116 cell line (AID 743292). Further: on the % scale 0 is the no-effect control and ±100 the full control effect; nearly all actives have a fitted effect of over 55% in size. The essentials:
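HCT-116 p53RE-bla cells seeded 4,000/well; 5 h at 37 C; compound (DMSO) added; 16 h at 37 C; CellTiter-Glo added, 30 min RT; luminescence read.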

Assay [9] concerns the target Glutathione peroxidase 1 (Homo sapiens) (UniProt P07203). Nature of the assay: Primary qHTS Assay for Inhibitors of Recombinant Selenoprotein Glutathione Peroxidase 1 (GPX1) (AID 1845191). Further: nearly all actives have a fitted effect of over 65% in size. Further: potency means the concentration at half of the fitted maximal effect. On activity, negative = inhibition: on the % scale 0 is the no-effect control and ±100 the full control effect. The essentials:
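GR-coupled assay: compounds preincubated 30 min at room temperature with GPX1, then reaction started with CHP; final 10 nM GPX1, 1 mM GSH, 0.5 mM CHP, 0.5 mM NADPH, 100 nM GR, 0.01% BSA, pH 7.5 Tris buffer. NADPH fluorescence (340/450 nm) read at 0 and 15 min.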

In assay [10] the target is Phospholipid hydroperoxide glutathione peroxidase GPX4 (Homo sapiens) (UniProt P36969). Nature of the assay: Primary qHTS Assay for Inhibitors of Recombinant Selenoprotein Glutathione Peroxidase 4 (GPX4) (AID 1845192). Further: nearly all actives have a fitted effect of over 65% in size. The essentials:
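GR-coupled assay: recombinant GPX4 preincubated 30 min with compound at room temperature; final 200 nM GPX4, 1 mM GSH, 0.5 mM cumene hydroperoxide, 0.5 mM NADPH, 100 nM GR, 0.01% BSA, pH 7.5 Tris. NADPH fluorescence (340/450 nm) read at 0 and 15 min.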

Assay [11] addresses Luciferin 4-monooxygenase (Photinus pyralis) (UniProt P08659). Nature of the assay: Biochemical firefly luciferase enzyme assay for NPC (AID 624030). Further: nearly all actives have a fitted effect of over 70% in size. Further: potency means the concentration at half of the fitted maximal effect. An outline of the steps:
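Purified P. pyralis luciferase at 10 nM in 50 mM Tris Acetate (final), luminescence read within 5 minutes of enzyme addition to compounds. Activity normalised to PTC124 versus DMSO; concentration-response curves classed by r2, magnitude and activity.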

For another assay, the system named is CP192. Nature of the assay: qHTS profiling for inhibitors of Plasmodium falciparum proliferation (AID 504749). Further: nearly all actives have a fitted effect of over 60% in size. Further: potency means the concentration at half of the fitted maximal effect.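 On activity, negative = inhibition: 0% = DMSO vehicle and full inhibition = artemisinin control.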 As to conditions: P. falciparum in erythrocytes, SYBR Green DNA, 72 h; series mostly up to 28.7 µM. An outline of the steps: (§2)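 P. falciparum-infected erythrocytes (0.3% parasitemia, 2.5% hematocrit) incubated with compound 72 h at 37 C, 5% CO2. Parasite DNA detected by SYBR Green after lysis, overnight at room temperature; normalised to 0.29 uM artemisinin and DMSO.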

A further assay has as its system CP262. The assay is described as above. As to conditions: P. falciparum in erythrocytes, SYBR Green DNA, 72 h; series mostly up to 28.7 µM. The essentials: as §2
Another assay has as its system CP269. The assay is described as above. As to conditions: P. falciparum in erythrocytes, SYBR Green DNA, 72 h; series mostly up to 28.7 µM. An outline of the steps:
as §2

Another assay relates to CP291. The description is as above. As to conditions: P. falciparum in erythrocytes, SYBR Green DNA, 72 h; series mostly up to 28.7 µM. The essentials:
as §2

Another assay concerns CP305. The description is as above. As to conditions: P. falciparum in erythrocytes, SYBR Green DNA, 72 h; series mostly up to 28.7 µM. An outline of the steps: as §2
A further assay deals with CP329. Described as above. The settings on record: P. falciparum in erythrocytes, SYBR Green DNA, 72 h; series mostly up to 28.7 µM. An outline of the steps: as §2
For a further assay, the system named is GB4. The description is as above. As to conditions: P. falciparum in erythrocytes, SYBR Green DNA, 72 h; series mostly up to 28.7 µM. The essentials: as §2
Assay [12] in a line: qHTS drug screen for cell cycle checkpoint inhibitors in PARPi-resistant BRCA-mutant ovarian cancer cell lines. (AID 1963452; calls by dose curve; further: potency means the concentration at half of the fitted maximal effect). The settings on record: PEO1/OlaR viability, CellTiter-Glo luminescence, 96 h; for Z-AUC: stronger effect = lower value. An outline of the steps: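 PEO1, PEO4 and PEO1/OlaR ovarian cancer cells, 600 per well, exposed 96 h at 37C to a dilution series. Viability read by CellTiter-Glo luminescence, normalized to DMSO and empty wells; activity summarized as Z-AUC.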

Assay [13] can be described thus: qHTS profiling for inhibitors of Plasmodium falciparum proliferation (AID 504749). Further: potency means the concentration at half of the fitted maximal effect.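 On activity, negative = inhibition: 0% = DMSO vehicle and full inhibition = artemisinin control.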 On all read-outs here: nearly all actives have a fitted effect of over 60% in size. The settings on record: P. falciparum in erythrocytes, SYBR Green DNA, 72 h; for activity, negative = inhibition: at 28.7 µM (top of the series). An outline of the steps:
as §2

Where [14] appears, read: measured here: PEO1 parental Z-AUC.

“And” between values parts separate entries of the source, which are not always exact repeats. Identical values can stand only once. Inconclusive results are not listed. The source made the active and inactive calls. Unless noted, the call rests on the fitted dose curve; in most records, active means well fitted curve in the direction sought with a large enough effect; inconclusive means small, poorly fitted or top-dose-only effect, or another doubt; inactive means no such curve, though single readings can be large; an effect the other way counts as inactive or inconclusive. Square brackets hold non-standard residues; d marks the D form. Peptide text beside a SMILES is read from it. pGlu = O=C1CC[C@@H](C(=O)O)N1

Chain of Phospholipid hydroperoxide glutathione peroxidase GPX4 (Homo sapiens) (P36969 whole entry, looked up): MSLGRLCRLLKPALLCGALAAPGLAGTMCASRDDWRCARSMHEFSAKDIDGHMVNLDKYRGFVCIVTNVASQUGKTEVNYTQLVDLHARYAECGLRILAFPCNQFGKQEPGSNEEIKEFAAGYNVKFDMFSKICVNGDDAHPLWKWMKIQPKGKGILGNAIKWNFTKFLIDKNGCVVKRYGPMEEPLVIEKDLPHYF
Chain of Retinoic acid receptor RXR-alpha (Homo sapiens) (P19793 whole entry, looked up): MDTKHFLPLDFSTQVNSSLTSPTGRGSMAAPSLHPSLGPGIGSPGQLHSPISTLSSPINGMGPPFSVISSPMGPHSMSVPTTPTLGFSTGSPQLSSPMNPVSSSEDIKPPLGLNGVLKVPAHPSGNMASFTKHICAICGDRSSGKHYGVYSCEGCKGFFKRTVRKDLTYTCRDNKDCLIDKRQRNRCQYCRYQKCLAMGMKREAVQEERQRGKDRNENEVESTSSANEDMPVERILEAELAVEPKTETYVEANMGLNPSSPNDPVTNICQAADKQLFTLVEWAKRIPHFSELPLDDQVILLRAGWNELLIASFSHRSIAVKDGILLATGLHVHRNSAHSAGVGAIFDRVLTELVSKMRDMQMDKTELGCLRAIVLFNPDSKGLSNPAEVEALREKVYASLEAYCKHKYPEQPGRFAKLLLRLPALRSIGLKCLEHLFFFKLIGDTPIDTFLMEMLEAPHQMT
Chain of Luciferin 4-monooxygenase (Photinus pyralis) (P08659 whole entry, looked up): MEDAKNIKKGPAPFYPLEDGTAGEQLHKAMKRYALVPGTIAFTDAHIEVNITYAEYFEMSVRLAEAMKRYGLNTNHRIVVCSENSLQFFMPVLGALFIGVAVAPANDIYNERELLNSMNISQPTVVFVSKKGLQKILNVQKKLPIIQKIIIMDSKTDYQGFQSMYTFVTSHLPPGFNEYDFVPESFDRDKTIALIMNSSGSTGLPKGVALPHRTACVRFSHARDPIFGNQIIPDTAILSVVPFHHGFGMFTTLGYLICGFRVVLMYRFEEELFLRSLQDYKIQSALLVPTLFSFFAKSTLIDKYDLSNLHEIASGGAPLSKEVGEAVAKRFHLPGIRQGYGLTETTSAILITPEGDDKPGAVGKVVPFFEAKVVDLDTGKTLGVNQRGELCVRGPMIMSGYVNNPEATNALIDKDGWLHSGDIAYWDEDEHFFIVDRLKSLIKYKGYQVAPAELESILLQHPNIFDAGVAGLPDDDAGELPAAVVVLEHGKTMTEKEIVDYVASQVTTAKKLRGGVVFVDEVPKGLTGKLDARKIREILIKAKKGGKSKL
Chain of Glutathione peroxidase 1 (Homo sapiens) (P07203 whole entry, looked up): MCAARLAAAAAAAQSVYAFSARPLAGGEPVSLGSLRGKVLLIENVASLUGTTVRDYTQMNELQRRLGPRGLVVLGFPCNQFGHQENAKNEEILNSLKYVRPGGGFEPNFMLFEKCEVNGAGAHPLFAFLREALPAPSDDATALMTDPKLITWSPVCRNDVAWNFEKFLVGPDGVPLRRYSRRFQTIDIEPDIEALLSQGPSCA

On to `O=S(=O)(O)c1ccccc1`, for which the Potency result in assay [1], in assay [6], in [8], in assay [9] and in assay [10] was “inactive” in each case. In [2], the call was inactive. Besides, the max response in assay [3] is 5.99%; in assay [4] it was -0.701% (inactive); in assay [7], 11% (inactive). In addition, the activation in assay [5] is -0.565% (inactive).

`NCCCC(N)C(=O)O` (stereo not drawn): the Potency entry in assay [11], in assay [9] and in assay [10] was “inactive” in each case.

As for `Nc1nc(Cl)nc2c1ncn2C1CC(O)C(CO)O1` (stereo not drawn), the Potency entry (in assay [11]; in [9]; in assay [10]; in the assay on CP192; with CP262; with CP269) was “inactive” each time. Also, the Potency result with CP291, in the assay on CP305, in the assay on CP329 and with GB4 was “inactive” each time.

For `COc1cc(/C=C/C(=O)N2CCC=CC2=O)cc(OC)c1OC`, the Potency entry in [9] is “inactive”.

For the compound `Nc1cccc(-c2csc(NC(=O)CCCCCCC(=O)NO)n2)c1`, the Potency result in [9] was “inactive”.

Regarding `CC(C)(O)C1CCC(Nc2ccc3ncc(-c4cccc(C(F)(F)F)c4)n3n2)CC1` (stereo not drawn), in assay [9], the Potency result was “inactive”. Also, in [12], the Potency was 5.49 µM (active). Besides, the Z-AUC in assay [12] (setting [14]) is -1.03; in assay [12] (measured here: PEO4 Z-AUC), -1.21.

Consider `CCN1/C(=C/C=C/C=C/c2sc3ccccc3[n+]2CC)Sc2ccccc21`, for which the Potency is 32.2 µM (active) in [11]; 1.43 µM (active) in assay [9]; 2.82 µM (active) in assay [13] (parasite line A); 3.98 µM (active) in assay [13] (parasite line B); 5.36 µM (active) in the assay on CP192; 15.1 µM (active) in the assay with CP269. Besides, the Potency with CP291 is 13.5 µM (active); in the assay with CP305, 10.7 µM (active); in the assay with CP329, 6.75 µM (active); with GB4, 7.57 µM (active). Moreover, the Potency result with CP262 was “inactive”.

For the compound `O=NCc1ccc([N+](=O)[O-])o1`, the Potency result (in assay [11]; in assay [9]; in [10]; in the assay with CP192; in the assay on CP262; in the assay with CP291) was “inactive” in each case. The Potency entry in the assay with CP305 and with CP329 was “inactive” each time. Also, the values for the activity, negative = inhibition in assay [13] (parasite line A) and in assay [13] (parasite line B) were -23.3% (inactive) and 5.01% (inactive), respectively. Moreover, the Potency in the assay with GB4 was 13.5 µM (active).

`Cc1cccc(O)c1`: the call in assay [2] was inactive. In addition, the max response in assay [3] is -8.57% and -4.8%; in assay [4], -27.1% (inactive) and -3.41% (inactive); in assay [7] it was 2.52% (inactive) and 7.45% (inactive). Further, the activation in [5] is 3.54% (inactive) and 0.802% (inactive). Moreover, the Potency result in [6], in assay [8], in [9] and in assay [10] was “inactive” throughout.

With `CO/N=C(/C(=O)N[C@@H]1C(=O)N2C(C(=O)OC(C)OC(C)=O)=C(COC(N)=O)CS[C@H]12)c1ccco1` (stereo partly drawn), the Potency result in assay [11] was “inactive”. In assay [9], the Potency is 20.2 µM (active).

Regarding `CCNC(=O)[C@H]1CCCN1C(=O)[C@H](CCCN=C(N)N)NC(=O)[C@H](CC(C)C)NC(=O)[C@H](CC(C)C)NC(=O)[C@@H](Cc1ccc(O)cc1)NC(=O)[C@H](CO)NC(=O)[C@@H](Cc1c[nH]c2ccccc12)NC(=O)[C@H](Cc1cnc[nH]1)NC(=O)[C@@H]1CCC(=O)N1` ([pGlu]H[dW]S[dY]LLR[dP]-NHEt), the Potency entry in assay [11] and in assay [9] was “inactive” each time.

For the compound `CCCCCCCCCCCCC[N+](C)(C)Cc1ccccc1`, the Potency entry in [1], in [9] and in assay [10] was “inactive” throughout.

As for `Nc1nc(-c2ccc(Cl)c(Cl)c2)c(-c2ccncc2)s1`, the Potency in assay [1] is 0.794 µM (active). For the same compound, the Potency result in assay [9] was “inactive”.

Regarding `O=C(/C=C/c1ccc(Cl)cc1)N1CCC2(CC1)CN(Cc1ccc(Cl)c(Cl)c1)C(=O)O2`, the Potency entry in [9] and in assay [10] was “inactive” each time. In addition, the figures for the Z-AUC in assay [12], in [12] (setting [14]) and in assay [12] (measured here: PEO4 Z-AUC) were 1.05 (inactive), -0.18 and 0.00813, respectively.

With `CNC(=O)c1ccccc1Nc1nc(Nc2ccc3c(c2OC)CCC[C@H](N2CCN(CCO)CC2)C3)ncc1Cl`, the Potency entry in assay [9] and in assay [10] was “inactive” in each case. Besides, the Z-AUC is -0.709 (inactive) in assay [12], -0.531 in assay [12] (setting [14]) and -0.58 in [12] (measured here: PEO4 Z-AUC).

For the compound `O[C@@H]([C@H](O)[C@@H](O)CBr)[C@@H](O)CBr`, the outcome in assay [2] was inactive. The max response in [3] was -10.6%; in assay [4], 12.2% (inactive); in assay [7], 2.11% (inactive). Also, the activation in assay [5] is 0.0467% (inactive). In addition, the Potency entry in assay [6], in assay [8], in [9] and in [10] was “inactive” each time.

The values above are taken from PubChem BioAssay (NCATS).
